HPGD inh – qHTS Assay for Inhibitors of HPGD (15-Hydroxyprostaglandin Dehydrogenase); 15-hydroxyprostaglandin dehydrogenase [NAD(+)] (Homo sapiens), P15428; purified HPGD, NADH fluorescence kinetic, PGE2 substrate; Potency, µM, inactives show at the highest dose activity change, negative = inhibition, actives largely listed as inhibitors; 4.3% of 150,000 active; active = well fitted inhibition curve with a large enough effect, not every such curve was filed as active; inconclusive = small, poorly fitted or top-dose-only effect, or another doubt; inactive = no such curve, though single readings can be large or run the other way; note: potency is the fitted concentration of half-maximal effect; % is set by controls: 0 for no effect and ±100 for the full control effect
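20 nM HPGD preincubated 15 min at room temperature with compound in 50 mM Tris-HCl pH 8, 0.01% Tween 20. Started with 1 mM NAD+ and 30 uM prostaglandin E2; NADH fluorescence (360/450 nm) read 5 times over 30-s intervals, last minus first.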
CBFb RUNX1 block – qHTS Assay for Compounds Blocking the Interaction Between CBF-beta and RUNX1 for the Treatment of Acute Myeloid Leukemia. 230,000 tested, under 10 active. AlphaScreen CBFb-His/RUNX1-biotin binding, biochemical. Potency, µM (highest dose often 59.8 µM), for the others: at the top dose activity, negative = inhibition, usual class: inhibitors; note: % of control where 0% means no effect
Target sequence (Q01196 whole entry, looked up): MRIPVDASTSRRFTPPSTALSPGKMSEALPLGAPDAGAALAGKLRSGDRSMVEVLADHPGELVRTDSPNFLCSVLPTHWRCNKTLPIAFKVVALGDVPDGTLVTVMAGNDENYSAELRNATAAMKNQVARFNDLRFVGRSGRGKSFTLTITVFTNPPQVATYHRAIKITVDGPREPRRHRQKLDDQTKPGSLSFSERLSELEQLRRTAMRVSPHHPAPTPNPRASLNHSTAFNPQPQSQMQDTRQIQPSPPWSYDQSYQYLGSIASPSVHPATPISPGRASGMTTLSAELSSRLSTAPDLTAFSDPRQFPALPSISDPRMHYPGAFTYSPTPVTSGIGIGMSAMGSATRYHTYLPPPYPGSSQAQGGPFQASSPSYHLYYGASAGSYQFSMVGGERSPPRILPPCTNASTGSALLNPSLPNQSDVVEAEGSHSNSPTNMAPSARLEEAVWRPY
Target sequence (Q13951 whole entry, looked up): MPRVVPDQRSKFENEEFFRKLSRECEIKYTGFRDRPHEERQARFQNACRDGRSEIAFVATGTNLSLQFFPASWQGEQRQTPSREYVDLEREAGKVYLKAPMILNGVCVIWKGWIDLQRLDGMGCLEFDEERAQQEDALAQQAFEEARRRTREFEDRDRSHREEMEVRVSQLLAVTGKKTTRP
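Compounds were screened at multiple concentrations against a preformed CBF-beta(His)/RUNX1(biotin) complex (30 nM of each) for 15 min at room temperature, followed by 90 min with nickel and streptavidin beads and AlphaScreen reading.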
HttQ103 aggreg – qHTS Multiplex Assay to Identify Dual Action Probes in a Cell Model of Huntington: Aggregate Formation (GFP); PC12 HttQ103-GFP aggregates, Acumen cytometry, 40 h; AID 1688, 2009; 1.1% of 220,000 active; Potency, µM (doses to about 46.1 µM), for inactives: at the highest dose activity change, negative = inhibition, most hits filed as inhibitors; note: potency is the fitted concentration of half-maximal effect; % is set by controls: 0 for no effect and ±100 for the full control effect; nearly all actives have a fitted effect of over 60% in size
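Ecdysone-promoter PC12 model expressing HTT exon 1 Q103 fused to GFP, induced by tebufenozide at 100 nM final. Compounds titrated; aggregates sized 1–25 µm scored on a 488 nm laser cytometer.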
HTT cytoprotect – qHTS Multiplex Assay to Identify Dual Action Probes in a Cell Model of Huntington: Cytoprotection (ATP); Potency, µM (doses to about 56.4 µM), for inactives: cytoprotection (ATP increase), hits mostly activators; 0.14% of 230,000 active; PC12 HTT-Q103 induced, cytoprotection, ATP luminescence, 40 h; note: potency is the fitted concentration of half-maximal effect; % of control where 0% means no effect; nearly all actives have a fitted effect of over 45% in size
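Stable PC12 Q103-GFP cells in serum-supplemented, phenol red-free DMEM; induction by tebufenozide at 100 nM final; compound dose series; cell viability quantified luminescently from ATP.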
ALDH1A1 inh – qHTS Assay for Inhibitors of Aldehyde Dehydrogenase 1 (ALDH1A1). Potency, µM (titrated, usually from 75.3 µM), for inactives: top-dose activity, negative = inhibition, most hits filed as inhibitors. 7.3% of 220,000 active. Purified ALDH1A1, NADH fluorescence, propionaldehyde substrate. Aldehyde dehydrogenase 1A1 (Homo sapiens), P00352. AID 1030, 2008; active = well fitted inhibition curve with a large enough effect, not every such curve was filed as active; inconclusive = small, poorly fitted or top-dose-only effect, or another doubt; inactive = no such curve, though single readings can be large or run the other way;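 note: potency is the fitted concentration of half-maximal effect; plate controls were no enzyme wells and a reference inhibitor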
PNC assembly inh – High Content Assay for Compounds that inhibit the Assembly of the Perinucleolar Compartment; activity change (PNC), negative = inhibition, % at 10 µM; 3.1% of 140,000 active; PC3M PTB-GFP, PNC prevalence imaging, 16 h; active compounds read low;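 active = readout at or below -70, meaning at least 70% loss of cells showing the perinucleolar compartment, a nuclear body marking cancer cells; inconclusive = readout between -30 and a set limit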;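 note: plate controls were DMSO wells for no effect and camptothecin positive control wells for full effect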
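PC3M cells stably expressing PTB-GFP, 750–1000 cells/well, treated 16 h at 37 °C with compound (23 nl of library stock), in duplicate. After paraformaldehyde fixation and Hoechst stain, imaged at 20x; PNC prevalence scored by image analysis.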
* = called active by the depositor; ? = inconclusive; . = not tested or not shown; [ ] = remark or other dose. An excerpt weighted towards active compounds, which were near 11% of everything screened. Unless noted, calls come from the whole dose curve; as a rule, active = well fitted curve in the direction sought with a large enough effect; inconclusive = small, poorly fitted or top-dose-only effect, or another doubt; inactive = no such curve, though single readings can be large; an effect the other way counts as inactive or inconclusive.

SMILES	HPGD inh	CBFb RUNX1 block	HttQ103 aggreg	HTT cytoprotect	ALDH1A1 inh	PNC assembly inh
COc1cc2c(cc1OC)C1(O)C(=O)c3ccc(O)c(C(=O)O)c3OC1CO2 (configuration not stated)	-13.7%	5.9%	.	-6.8%	-11.0%	.
COc1ncc2nc(-c3cc(F)cc(F)c3)c(=O)n(-c3ccccc3)c2n1	.	.	.	-3.9%	-8.6%	.
CC[C@](N)(C(=O)O)C(C)C	-1.9%	.	.	29.5%[10 µM]	-3.8%[13.5 µM]	.
CN(C)c1ccc(C(CNC(=O)c2ccc(C#N)cc2)c2c[nH]c3ccccc23)cc1 (configuration not stated)	-14.6%	.	-15.0%	24.6%[10 µM]	14.1µM*	33.7
Cc1ccc(C(=O)Nc2ncc3c(n2)CC(c2ccco2)CC3=O)cc1 (configuration not stated)	-5.8%	-2.4%	1.4%	-6.1%	?	5.1
O=C(Nc1ccc(C2CC2(Cl)Cl)cc1)c1ccccc1Br (configuration not stated)	15.8µM*	-3.1%	0.1%	-17.5%[10 µM]	7.2%	-20.4
COc1ccc(C2CC(=O)N3CN(c4ccc(C)c(Cl)c4)CSC3=C2C#N)cc1 (configuration not stated)	?	-11.8%	11.9%	-11.8%	3.16µM*	63.0
O=C(CN1CCN(Cc2ccccc2)CC1)N/N=C/c1ccc(Br)s1	.	11.3%	-15.4%[9.22 µM]	20.3%[10 µM]	-4.1%	.
O=C1C(Cl)=C(N2CCCCC2)C(=O)N1Cc1ccccc1	-17.3%	-4.6%	12.3%	-13.5%[10 µM]	?	-104.0*
CN(C)CC(CN(C)C)c1ccccn1	-7.1%	.	.	-0.9%[10 µM]	-1.6%[13.5 µM]	.
COc1cc(OC)cc(C(=O)NC2CCN(Cc3nnnn3Cc3cccs3)CC2)c1	0.4%	-20.3%	-4.2%	-7.9%[10 µM]	12.6µM*	-22.8
CC(C)C[C@@H](CN(C)N=O)N(C[C@H](Cc1ccccc1)N(CCc1ccccc1)N=O)N=O	.	6.7%	5.0%[9.22 µM]	13.7%[10 µM]	8.91µM*	.
Cc1cc(C)nc(SCC(=O)c2ccc([N+](=O)[O-])cc2)n1	-12.0%	-4.7%	1.0%	-14.7%[10 µM]	?	1.3
COc1cccc(C(=O)Nc2ccc(C)cc2)c1	-15.8%	3.4%	-21.9%	-89.9%[10 µM]	-7.6%	66.1
CC(=O)c1ccc2c(c1)CC(C)C(=O)N2C (configuration not stated)	?	5.2%	12.1%	.	2.5%	?
CCc1ccc(NS(=O)(=O)c2ccc3[nH]cc(C(=O)N4CCCCC4)c(=O)c3c2)cc1	?	7.3%	-4.4%	-5.8%	?	?
CC1CCC(C(=O)O)([C@H](Br)C(=O)O)CC1 (some centres not stated)	-4.0%	.	.	-1.7%[10 µM]	3.7%[13.5 µM]	.
O=C(NCc1ccco1)C(c1ccco1)N(Cc1cccs1)C(=O)Cn1nnc2ccccc21 (configuration not stated)	-16.2%	7.6%	-10.7%	23.2%[10 µM]	14.1µM*	-20.6
COc1ccc(N2CCN(c3nc4c(c(=O)n(C)c(=O)n4C)n3Cc3ccccc3)CC2)cc1	-0.8%	-17.8%	-9.6%	-24.0%[0.074 µM]	?	36.7
Clc1ccc(CSC2=NCCN2)cc1Cl	-12.9%	.	.	4.9%[10 µM]	-3.4%[13.5 µM]	.
Cc1ccc(NC(=O)c2cnc3scc(C)n3c2=O)c(C)c1	.	.	.	-5.4%	.	.
O=C(NC1CCCCC1)C(c1ccco1)N(CCc1ccccc1)C(=O)C(F)(F)F (configuration not stated)	-1.9%	13.5%	-1.0%	9.0%[1.9 µM]	31.6µM*	26.7
CCN(CC)c1ccc(/C=C2/C(=O)N(c3ccc([N+](=O)[O-])cc3)N=C2N2CCOCC2)cc1	-16.8%	-3.8%	8.6%	13.3%	4.47µM*	?
CCCCNC(=O)N(C)c1nc2ccccc2s1	.	6.9%	-9.4%[9.22 µM]	4.5%[10 µM]	?	.
COc1ccc(NC(=O)C(c2cc3c(cc2[N+](=O)[O-])OCO3)N2CCN(C=O)CC2)cc1 (configuration not stated)	-20.1%	-2.8%	11.8%	.	?	?
SMILES	HPGD inh	CBFb RUNX1 block	HttQ103 aggreg	HTT cytoprotect	ALDH1A1 inh	PNC assembly inh
CC(=O)N1CCc2cc(S(=O)(=O)NCCC(=O)N3CCN(c4ccccn4)CC3)ccc21	-9.3%	4.2%	-10.8%	8.7%	2.2%	12.0
c1ccc(-c2csc3ncnc(N4CCOCC4)c23)cc1	.	6.7%	15.3%[9.22 µM]	19.4%[10 µM]	-2.0%	.
O=C(C[n+]1cccc(NC(=O)c2ccccc2)c1)c1cccc([N+](=O)[O-])c1	.	-5.4%	15.8%	.	9.46µM*	.
Cc1nn(C)c(C)c1S(=O)(=O)N(CC(=O)N1CCc2ccccc2C1)c1ccc(C(C)C)cc1	-4.9%	-0.6%	4.4%	-7.5%	11.2µM*	32.0
O=C(CSc1nccc(=O)[nH]1)c1ccco1	.	-9.1%	5.5%	-7.1%	-7.3%	.
O=c1cc(Nc2ccc3c(c2)OCCO3)[nH]c(=O)n1C1CCCCC1	-19.5%	3.3%	-31.4%	-11.4%[10 µM]	1µM*	-22.9
CCCOc1ccc(C(=O)C(c2ccccc2)N2CCOCC2)cc1 (configuration not stated)	?	-5.5%	3.6%	9.3%	12.6µM*	-5.7
O=c1[nH]c(=S)[nH]nc1Cc1ccccc1	28.2µM*	-2.3%	0.7%	-15.2%[0.074 µM]	?	21.1
CCn1nc(C)c(CNC(=O)CCc2nnc(-c3ccc(C(C)=O)s3)o2)c1C	.	4.5%	1.2%[9.22 µM]	9.7%[10 µM]	31.6µM*	.
Cn1cccc1C(=O)N1CCC2(CCCN(c3ccncc3)C2)CC1	-5.8%	.	.	?	5.7%	.
CNc1ncncc1-c1ccccc1CN(C)C	.	.	.	-43.9%	?	.
O=C(C1=C(O)C(=O)N(Cc2ccco2)C1c1cccnc1)c1cc2ccccc2o1 (configuration not stated)	-8.5%	2.1%	1.2%	10.4%[0.074 µM]	14.1µM*	37.2
NC(=O)c1nsc(C(=O)N(CCc2ccccc2)C(C(=O)NC2CCCC2)c2ccco2)c1N (configuration not stated)	-20.9%	6.4%	13.1%	-11.7%[10 µM]	?	15.3
COc1ccc(OC)c(NC(=O)CCCN2C(=O)C3C4C=CC(C4)C3C2=O)c1 (configuration not stated)	-11.4%	1.4%	9.1%	-9.7%	?	26.7
COc1ccc(/C=C/CN2CCCC(CO)(Cc3cccc(Cl)c3)C2)cc1 (configuration not stated)	.	-6.8%	21.4%[9.22 µM]	-10.2%[10 µM]	20µM*	.
CCC1(CC)C(=O)NC(=O)NC1=NCCc1c[nH]c2ccccc12	3.1%	-2.3%	9.2%	0.2%	16.6%	13.2
C=CCOC(=O)C1=C(C)NC(SCC(=O)Nc2nccs2)=C(C#N)C1c1ccc(Cl)cc1 (configuration not stated)	-28.1%	-1.1%	13.5%	-25.4%	?	6.0
COC(=O)C1=C(C)N(Cc2ccc(OC)cc2)C(=O)/C1=C\c1ccco1	.	?	16.1%[9.22 µM]	16.7%[10 µM]	-12.8%	.
CCCc1nc2c(sc3nc4c(cc32)COC(C)(C)C4)c(=O)n1CCN(CC)CC	.	2.0%	-0.1%	?	17.8µM*	.
COc1cc(/C=C2/SC(=NCc3ccccc3)N(Cc3ccccc3)C2=O)ccc1O	-25.7%	-2.3%	-12.7%	-22.2%	2.24µM*	-14.2
CC(=O)c1ccc(Sc2ccccn2)c([N+](=O)[O-])c1	.	13.9%	5.9%[9.22 µM]	5.8%[10 µM]	.	.
c1ccc2c(c1)OCC(c1csc3ncnc(N4CCOCC4)c13)O2 (configuration not stated)	-4.9%	-1.5%	12.6µM*	-2.5%	-1.1%	-20.9
CC1C(=O)CCC2[C@]1(C)CCC1[C@]2(C)CC[C@@]2(C)C3CC(C)(C)CC[C@]3(C)CC[C@@]12C (some centres not stated)	-0.7%	-11.0%	.	?	3.1%	.
COc1ccc(CCN2CC(C(=O)Nc3ccc4c(c3)OCO4)CC2=O)cc1OC (configuration not stated)	.	2.0%	6.8%	-16.2%	-4.3%	.

Assay outcomes (PubChem)
